Compound activity: PubChem, several laboratories
eIF4E-4G inh: blocks eIF4E binding to eIF4G | P63073+Q04637 | actives 0.37% (n = 220,000) | inhibition, % at 21.7 µM | AID 782 | TR-FRET eIF4E-eIF4GI(517-606) binding, 2 h;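 active = inhibition above about 30%, limit read from the data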
Bim-Mcl-1: human Bim-Mcl-1 interaction inhibition. Bead-based flow cytometry, Bim peptide-Mcl-1 binding. actives 0.1% (n = 190,000). inhibition, % at 10 µM. AID 1009; in the data active = inhibition above about 40%
Target sequence (Q07820 whole entry, looked up): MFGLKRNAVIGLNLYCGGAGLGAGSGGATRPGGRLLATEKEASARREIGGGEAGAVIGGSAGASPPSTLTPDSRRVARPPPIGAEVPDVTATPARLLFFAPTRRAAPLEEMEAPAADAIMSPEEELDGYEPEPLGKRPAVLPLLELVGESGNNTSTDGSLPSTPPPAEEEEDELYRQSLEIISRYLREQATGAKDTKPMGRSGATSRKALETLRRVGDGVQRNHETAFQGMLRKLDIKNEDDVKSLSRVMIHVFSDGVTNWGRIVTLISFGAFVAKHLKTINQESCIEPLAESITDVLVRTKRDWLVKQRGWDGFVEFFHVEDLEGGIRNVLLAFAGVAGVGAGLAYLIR
Mcl1-Noxa inh: Mcl-1/Noxa interaction inhibition | Q07820 | TR-FRET Mcl-1/Noxa peptide binding, 2 h | inhibition, % at 21.7 µM | actives 1.5% (n = 220,000);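 active = compounds that cut the protein-peptide binding signal by more than 50% relative to plate controls in a single-dose test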;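 note: His-tagged Mcl-1 with rhodamine Noxa BH3 peptide and terbium anti-His antibody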
14-3-3 Bad inh: disrupts binding of bovine 14-3-3 zeta to phospho-Bad peptide; P63103; TR-FRET 14-3-3zeta/Dy647-pBad peptide displacement, 1 h; inhibition, % at 21.7 µM; actives 0.71% (n = 220,000);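 active = inhibition above about 70%, limit read from the data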
Target sequence (P63103 whole entry, looked up): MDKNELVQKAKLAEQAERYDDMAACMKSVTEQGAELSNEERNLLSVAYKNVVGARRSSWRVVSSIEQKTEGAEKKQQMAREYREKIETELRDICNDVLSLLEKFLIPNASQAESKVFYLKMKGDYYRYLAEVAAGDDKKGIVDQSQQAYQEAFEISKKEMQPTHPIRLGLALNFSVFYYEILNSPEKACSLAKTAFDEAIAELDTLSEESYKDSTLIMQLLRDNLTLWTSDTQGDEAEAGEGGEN
Pf gametocyte: kills late stage P. falciparum gametocytes. inhibition, % at 10.9 µM. P. falciparum stage V gametocytes, ATP luminescence, 24 h. actives 0.065% (n = 150,000);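 active = inhibition above the mean plus 3 SD of compounds within the control limits, set per campaign, cut at about 38% in these data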
Mcl1 Bid PPI: disrupts binding of human Mcl-1 to Bid peptide | Q07820 | TR-FRET Mcl-1/Bid-Dy647 peptide binding, 1536-well | inhibition, % at 21.7 µM | actives 0.97% (n = 220,000) | AID 1021;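 active = compounds that cut the binding signal by more than half at the single screening dose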;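 note: His-tagged Mcl-1 with europium anti-His antibody binding Bid BH3 peptide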
Each line names hits and unclear results; the compound was inactive in the other large screens; [ ] = another dose, or the depositor's remark. In the library only some 2.7% were active in any assay of this set; here they are far more common.

COC(=O)c1cccc(NC(=S)NCc2ccc(Cl)cc2)c1	none (no result: Pf gametocyte)
Cc1noc(C)c1NC(=O)N(C)C[C@H]1Oc2ccc(NC(=O)CCN3CCOCC3)cc2C(=O)N([C@H](C)CO)C[C@@H]1C	none (no result: eIF4E-4G inh, Bim-Mcl-1, Mcl1-Noxa inh, 14-3-3 Bad inh, Mcl1 Bid PPI)
Cc1cc(Cl)ccc1OCCCC(=O)N/N=C/c1cccc([N+](=O)[O-])c1	none
Cn1cccc1C(=O)OCC(=O)N1CC(=O)Nc2ccccc21	none
COC(=O)c1cc(C(=O)Nc2ccc(S(=O)(=O)NC(C)(C)C)cc2)cc([N+](=O)[O-])c1	none
COc1cccc2cc(C(N)=O)/c(=N/NC(=O)COc3ccc(Cl)cc3)oc12	Mcl1 Bid PPI 64 (no result: Pf gametocyte)
CC(C)(C)C1=Nn2c(nnc2-c2ccccn2)SC1	eIF4E-4G inh 51.3
CCCn1c(C(C)NC(=O)c2ccccc2)nc2ccccc21 (configuration not stated)	none (no result: Bim-Mcl-1, Pf gametocyte)
CC(C)(C)c1[nH]nc2c1C(c1cccnc1)C(C#N)=C(N)O2 (configuration not stated)	none
COC(=O)c1c(NC(C)=O)sc2c1CCCC2	none (no result: Pf gametocyte)
CCCCCOc1ccc(NS(C)(=O)=O)cc1	none
CCN(CC)c1ccc(NC(=O)Cn2c(C(C)NC(=O)c3ccc(C)cc3)nc3ccccc32)cc1 (configuration not stated)	14-3-3 Bad inh 95, Mcl1 Bid PPI 90
N#C/C(=C(O)\C=C\c1ccccc1)c1nc2ccccc2[nH]1	Mcl1-Noxa inh 67.3 (no result: Bim-Mcl-1)
CCOc1ccc(-c2ccc(/C=C3/C(=N)N4C=CSC4=NC3=O)o2)c([N+](=O)[O-])c1	Mcl1-Noxa inh 129.2, 14-3-3 Bad inh 83.8[fluorescence artefact?], Mcl1 Bid PPI 89.3
CCC(C)(C)n1nnnc1C(c1ccc(O)cc1)N1CCc2ccccc2C1 (configuration not stated)	Mcl1-Noxa inh 59
COC1=C/C(=C/c2c(O)c(C#N)c3ccccn23)C=CC1=O	none (no result: Bim-Mcl-1)
CCCc1cc(=O)[nH]c(Nc2cc(OC)ccc2OC)n1	none
CCCCn1nc2cc(C(=O)NCc3ccc(OC(F)(F)F)cc3)ccc2c1OC	14-3-3 Bad inh 70.8 (no result: Pf gametocyte)
O=C(N/N=C\c1c(O)ccc2ccccc12)c1ccc(Cn2cccn2)o1	Mcl1-Noxa inh 51
COc1ccc(CN2CCC(=O)N([C@H](CO)CC(C)C)CC2)cc1	none (no result: eIF4E-4G inh, Bim-Mcl-1, Mcl1-Noxa inh, 14-3-3 Bad inh, Mcl1 Bid PPI)
N#C/C(=C\c1ccc([N+](=O)[O-])o1)c1nc2ccccc2[nH]1	none
COC(=O)n1c(=S)oc2cc(Cl)ccc21	eIF4E-4G inh 61 (no result: Pf gametocyte)
O=C1COc2ccc(C(=O)COC(=O)c3sc4ccccc4c3Cl)cc2N1	none
NC(=O)CSc1nnc(-c2cccnc2)n1CCc1ccccc1	none
COC(=O)c1cc(=O)n(Cc2ccc(OC)c(OC)c2)c(=Nc2ccc(F)cc2)s1	none (no result: Pf gametocyte)
O=C(O)c1ccc(N=Nc2c(O)[nH]c3cc(Cl)ccc23)cc1	Mcl1-Noxa inh 62 (no result: Bim-Mcl-1)
COc1ccc(C2(CNC(=O)c3ccccc3)CCCC2)cc1OC	none (no result: eIF4E-4G inh, Bim-Mcl-1, Mcl1-Noxa inh, 14-3-3 Bad inh, Mcl1 Bid PPI)
COc1ccccc1/C=C/CN1CCCCC1	none (no result: eIF4E-4G inh, Bim-Mcl-1, Mcl1-Noxa inh, 14-3-3 Bad inh, Mcl1 Bid PPI)
CNC(=O)/C(C#N)=C/c1c(N(Cc2ccccc2)Cc2ccccc2)nc2c(C)cccn2c1=O	Bim-Mcl-1 90
CCCN(S(=O)(=O)c1ccc(OCC)cc1)S(=O)(=O)c1cccs1	none
CCOc1cccc(/C(O)=C2/C(=O)C(=O)N(Cc3ccco3)C2c2ccncc2)c1 (configuration not stated)	14-3-3 Bad inh 74 (no result: Pf gametocyte)
COc1ccc(CCc2nnc(CCC(=O)NCCc3ncccc3C)o2)cc1	none
COC(=O)c1ccccc1NC(=O)c1cc(-c2ccc(O)cc2)on1	Mcl1-Noxa inh 68.1 (no result: Pf gametocyte)
COc1ccc2nc(NC(=S)N(C)C)sc2c1	eIF4E-4G inh 41[fluorescence artefact?] (no result: Pf gametocyte)
COc1ccc(N2CCC(CNC(=O)Nc3ccc(Cl)cc3)C2)cc1 (configuration not stated)	Mcl1-Noxa inh 76.3
O=C(CN1C(=O)CCC1=O)Nc1nc(-c2ccc(Oc3ccccc3)cc2)cs1	none (no result: Pf gametocyte)
CCCS(=O)(=O)N1CCCC(C(=O)NC2CCCCC2)C1 (configuration not stated)	none (no result: Pf gametocyte)
O=C(Nc1cc(C(F)(F)F)ccc1N1CCOCC1)c1ccc2ccccc2n1	Mcl1-Noxa inh 67.7
CCN(CC)C(=O)CSc1nc2ccc(NC(=O)CSc3nccn3C)cc2s1	Mcl1-Noxa inh 56 (no result: Pf gametocyte)
COC/C=C/C1=CC2=CC(=O)C(C)(OC(=O)c3cnc4ccccc4n3)C(=O)C2=CN1C1CC1 (configuration not stated)	none (no result: eIF4E-4G inh, Bim-Mcl-1, Mcl1-Noxa inh, 14-3-3 Bad inh, Mcl1 Bid PPI)
CCOc1ccc(Nc2nc(CC(=O)OC)cc(=O)[nH]2)cc1	14-3-3 Bad inh 89
CC(C)c1ccc(/C=C(/C#N)c2nnc(NC(=O)c3ccccc3)s2)cc1	none
Cc1cccc(-c2oc(C)c(C)[n+]2[O-])c1	14-3-3 Bad inh 72 (no result: Pf gametocyte)
O=C(c1ccc(S(=O)(=O)N2CCOCC2)cc1)N1CCN(c2ccccn2)CC1	none
CN(C)c1ccc(/C=C2\C(=N)N3C(=NC2=O)Sc2cc(S(C)(=O)=O)ccc23)cc1	Mcl1-Noxa inh 60, Mcl1 Bid PPI 64 (no result: Bim-Mcl-1, Pf gametocyte)
Cc1ccc2oc(C(F)(F)C(F)F)cc(=O)c2c1	Mcl1 Bid PPI 88 (no result: Bim-Mcl-1)
COc1ccc(NC(=O)CN2CCN(c3ccccc3F)CC2)cc1	none
CSc1cnn(-c2ccccc2)c(=O)c1SC	none (no result: Mcl1-Noxa inh, Pf gametocyte)
CC(=O)n1cc([C@H]2C=C(C(=O)N3CCOCC3)O[C@@H](OCCCCO)C2)c2ccccc21	none (no result: eIF4E-4G inh, Bim-Mcl-1, Mcl1-Noxa inh, 14-3-3 Bad inh, Mcl1 Bid PPI)
C=CCn1c(-c2ccco2)n[nH]c1=S	eIF4E-4G inh 67 (no result: Pf gametocyte)
O=C1CC(c2ccco2)CC(O)=C1C=NCCN1CCN(C(=O)Nc2ccc(Cl)cc2)CC1 (configuration not stated)	none
O=C(C1CCC(=O)N1Cc1cccs1)N1CCOCC1 (configuration not stated)	none
O=S(=O)(c1ccc2c(c1)oc1ccccc12)N1CCOCC1	14-3-3 Bad inh active[fluorescence artefact?]
CCOc1ncccc1C(=O)N1CCN(c2cccc(C)c2C)CC1	14-3-3 Bad inh 88
COc1ccc(-c2cc(C(=O)Nc3cc(OC)cc(C(=O)Nc4cccc(C(F)(F)F)c4)c3)[nH]n2)cc1	none (no result: Bim-Mcl-1)
C/C(=N/NC(=O)c1cc(-c2cccc([N+](=O)[O-])c2)n[nH]1)c1ccc(Cl)cc1	Mcl1-Noxa inh 63.6, 14-3-3 Bad inh 76.7[fluorescence artefact?], Mcl1 Bid PPI 74.0
O=c1c2ccccc2sn1-c1ccc(S(=O)(=O)N2CCCC2)cc1	none (no result: Pf gametocyte)
O=C(Nc1nc(-c2ccccc2)cs1)C1CCCCN1S(=O)(=O)c1ccc(Cl)cc1 (configuration not stated)	none (no result: Pf gametocyte)
COc1ccc(CN2CCN(C(=O)CC(C)C)CC2)c(OC)c1OC	eIF4E-4G inh 77, 14-3-3 Bad inh 73 (no result: Pf gametocyte)
O=C(Cc1ccc(S(=O)(=O)N2CCOCC2)s1)Nc1nc2c(s1)CCCC2	Mcl1-Noxa inh 71 (no result: Pf gametocyte)
C/C(=N\N(c1ccccc1)c1ccccc1)c1ccc(N)cc1	none (no result: eIF4E-4G inh, Bim-Mcl-1, Mcl1-Noxa inh, 14-3-3 Bad inh, Mcl1 Bid PPI)
CCOC(=O)C1CCCN(c2ccc(NC(=O)c3snc4c(=O)[nH]c(C)nc34)cc2)C1 (configuration not stated)	Mcl1-Noxa inh 84.1
Cc1ccsc1/C=N/NC(=O)Nc1ccccc1	none
O=c1[nH]c2ccccc2n1CCCN1CCN(C(c2ccccc2)c2ccccc2)CC1	none (no result: Pf gametocyte)
Cc1ccc2nc(-c3ccc(SCC(=O)Nc4nnc(C)s4)nc3)[nH]c2c1	Mcl1-Noxa inh 68, Mcl1 Bid PPI 70
